In assay [1] the target is T1, Ephrin type-B receptor 2 (Homo sapiens) (UniProt P29323).
T1 sequence (whole entry): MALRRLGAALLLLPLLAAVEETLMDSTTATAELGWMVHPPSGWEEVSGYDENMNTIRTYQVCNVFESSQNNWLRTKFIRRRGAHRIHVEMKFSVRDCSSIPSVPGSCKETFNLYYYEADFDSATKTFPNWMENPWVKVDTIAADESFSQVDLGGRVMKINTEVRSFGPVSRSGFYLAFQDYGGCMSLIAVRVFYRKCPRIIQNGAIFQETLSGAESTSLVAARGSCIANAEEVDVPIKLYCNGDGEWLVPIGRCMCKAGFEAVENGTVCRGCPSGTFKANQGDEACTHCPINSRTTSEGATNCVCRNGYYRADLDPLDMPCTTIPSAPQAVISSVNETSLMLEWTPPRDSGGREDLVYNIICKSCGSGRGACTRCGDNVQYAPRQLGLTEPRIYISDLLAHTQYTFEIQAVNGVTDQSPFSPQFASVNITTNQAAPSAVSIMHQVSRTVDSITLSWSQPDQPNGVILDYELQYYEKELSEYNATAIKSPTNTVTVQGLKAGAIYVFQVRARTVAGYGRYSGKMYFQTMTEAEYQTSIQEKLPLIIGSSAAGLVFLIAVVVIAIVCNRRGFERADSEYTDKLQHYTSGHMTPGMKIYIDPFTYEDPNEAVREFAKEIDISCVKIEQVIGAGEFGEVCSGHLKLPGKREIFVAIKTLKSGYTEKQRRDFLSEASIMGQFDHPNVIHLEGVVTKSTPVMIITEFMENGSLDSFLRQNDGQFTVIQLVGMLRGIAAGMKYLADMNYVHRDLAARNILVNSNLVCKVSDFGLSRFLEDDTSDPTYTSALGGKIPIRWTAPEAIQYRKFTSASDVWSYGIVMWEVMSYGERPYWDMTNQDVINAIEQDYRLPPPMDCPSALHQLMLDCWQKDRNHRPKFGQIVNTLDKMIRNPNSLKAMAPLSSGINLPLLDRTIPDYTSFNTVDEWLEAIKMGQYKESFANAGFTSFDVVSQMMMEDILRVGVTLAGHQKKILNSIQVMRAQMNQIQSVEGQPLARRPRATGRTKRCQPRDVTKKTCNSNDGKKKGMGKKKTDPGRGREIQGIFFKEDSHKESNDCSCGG
The settings on record: at 1 µM.

For assay [2], the target named is T2, Ephrin type-B receptor 3 (Homo sapiens) (UniProt P54753).
T2 sequence (whole entry): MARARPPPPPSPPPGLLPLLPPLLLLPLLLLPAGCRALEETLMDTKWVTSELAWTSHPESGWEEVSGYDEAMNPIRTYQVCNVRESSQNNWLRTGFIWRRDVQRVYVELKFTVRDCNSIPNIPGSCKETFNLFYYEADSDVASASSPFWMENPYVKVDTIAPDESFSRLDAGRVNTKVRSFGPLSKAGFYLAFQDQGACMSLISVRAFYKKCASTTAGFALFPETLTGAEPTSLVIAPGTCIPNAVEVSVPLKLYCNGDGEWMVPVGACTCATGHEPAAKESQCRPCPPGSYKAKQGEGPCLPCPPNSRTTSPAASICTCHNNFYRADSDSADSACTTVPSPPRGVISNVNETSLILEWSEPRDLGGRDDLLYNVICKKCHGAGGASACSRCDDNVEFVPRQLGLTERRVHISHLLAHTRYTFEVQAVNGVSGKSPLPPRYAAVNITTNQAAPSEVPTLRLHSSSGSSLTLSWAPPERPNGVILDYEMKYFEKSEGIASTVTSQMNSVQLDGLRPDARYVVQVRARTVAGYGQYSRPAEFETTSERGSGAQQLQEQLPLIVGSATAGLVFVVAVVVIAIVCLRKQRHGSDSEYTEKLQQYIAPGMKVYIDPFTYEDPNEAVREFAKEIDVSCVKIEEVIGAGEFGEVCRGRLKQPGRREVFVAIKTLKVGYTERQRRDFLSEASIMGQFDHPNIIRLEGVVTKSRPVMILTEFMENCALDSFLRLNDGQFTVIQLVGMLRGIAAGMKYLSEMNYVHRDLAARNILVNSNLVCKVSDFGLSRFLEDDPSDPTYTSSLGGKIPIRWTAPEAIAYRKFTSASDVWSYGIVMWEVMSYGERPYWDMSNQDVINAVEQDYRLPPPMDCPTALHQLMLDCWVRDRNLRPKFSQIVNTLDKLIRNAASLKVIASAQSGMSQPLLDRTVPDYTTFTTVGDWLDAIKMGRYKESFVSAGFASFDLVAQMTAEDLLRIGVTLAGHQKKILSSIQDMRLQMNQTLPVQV
Conditions: at 0.1 µM.

Assay [3] concerns the target T2, Ephrin type-B receptor 3 (Homo sapiens). The settings on record: at 1 µM.
The target in assay [4] is T3, Ephrin type-B receptor 4 (Homo sapiens) (UniProt P54760).
T3 sequence (whole entry): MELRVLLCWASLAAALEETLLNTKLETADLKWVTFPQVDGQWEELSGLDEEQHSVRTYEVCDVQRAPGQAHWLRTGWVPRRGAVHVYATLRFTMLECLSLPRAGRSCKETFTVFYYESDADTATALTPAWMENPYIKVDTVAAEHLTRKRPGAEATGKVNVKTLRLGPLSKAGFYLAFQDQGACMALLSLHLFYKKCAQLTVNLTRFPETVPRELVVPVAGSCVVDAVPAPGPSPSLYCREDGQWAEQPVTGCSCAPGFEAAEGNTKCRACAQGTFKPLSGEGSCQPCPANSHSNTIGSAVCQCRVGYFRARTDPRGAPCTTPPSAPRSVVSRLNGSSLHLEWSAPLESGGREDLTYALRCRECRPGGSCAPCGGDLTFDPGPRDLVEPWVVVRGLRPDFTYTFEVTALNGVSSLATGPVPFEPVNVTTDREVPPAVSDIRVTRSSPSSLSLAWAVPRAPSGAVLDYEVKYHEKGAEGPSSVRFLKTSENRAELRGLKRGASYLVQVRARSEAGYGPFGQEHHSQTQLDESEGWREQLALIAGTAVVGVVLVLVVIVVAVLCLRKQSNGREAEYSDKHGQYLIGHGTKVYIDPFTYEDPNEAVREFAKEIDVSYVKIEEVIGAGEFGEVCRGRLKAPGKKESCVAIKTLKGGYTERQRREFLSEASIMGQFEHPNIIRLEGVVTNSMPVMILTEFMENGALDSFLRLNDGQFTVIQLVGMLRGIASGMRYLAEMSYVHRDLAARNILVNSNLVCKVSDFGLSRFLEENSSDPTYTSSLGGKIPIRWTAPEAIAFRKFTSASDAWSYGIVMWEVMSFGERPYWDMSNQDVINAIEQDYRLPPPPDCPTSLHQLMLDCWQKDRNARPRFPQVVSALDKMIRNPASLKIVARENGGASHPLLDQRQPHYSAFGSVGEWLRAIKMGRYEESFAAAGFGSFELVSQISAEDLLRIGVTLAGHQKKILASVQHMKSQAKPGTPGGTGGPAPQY
The settings on record: at 0.1 µM.

Assay [5] deals with T3, Ephrin type-B receptor 4 (Homo sapiens). Conditions: at 1 µM.
The target in assay [6] is Receptor tyrosine-protein kinase erbB-2 (Homo sapiens) (UniProt P04626). Conditions: at 0.1 µM.
Receptor tyrosine-protein kinase erbB-2 (Homo sapiens), sequence (P04626 whole entry): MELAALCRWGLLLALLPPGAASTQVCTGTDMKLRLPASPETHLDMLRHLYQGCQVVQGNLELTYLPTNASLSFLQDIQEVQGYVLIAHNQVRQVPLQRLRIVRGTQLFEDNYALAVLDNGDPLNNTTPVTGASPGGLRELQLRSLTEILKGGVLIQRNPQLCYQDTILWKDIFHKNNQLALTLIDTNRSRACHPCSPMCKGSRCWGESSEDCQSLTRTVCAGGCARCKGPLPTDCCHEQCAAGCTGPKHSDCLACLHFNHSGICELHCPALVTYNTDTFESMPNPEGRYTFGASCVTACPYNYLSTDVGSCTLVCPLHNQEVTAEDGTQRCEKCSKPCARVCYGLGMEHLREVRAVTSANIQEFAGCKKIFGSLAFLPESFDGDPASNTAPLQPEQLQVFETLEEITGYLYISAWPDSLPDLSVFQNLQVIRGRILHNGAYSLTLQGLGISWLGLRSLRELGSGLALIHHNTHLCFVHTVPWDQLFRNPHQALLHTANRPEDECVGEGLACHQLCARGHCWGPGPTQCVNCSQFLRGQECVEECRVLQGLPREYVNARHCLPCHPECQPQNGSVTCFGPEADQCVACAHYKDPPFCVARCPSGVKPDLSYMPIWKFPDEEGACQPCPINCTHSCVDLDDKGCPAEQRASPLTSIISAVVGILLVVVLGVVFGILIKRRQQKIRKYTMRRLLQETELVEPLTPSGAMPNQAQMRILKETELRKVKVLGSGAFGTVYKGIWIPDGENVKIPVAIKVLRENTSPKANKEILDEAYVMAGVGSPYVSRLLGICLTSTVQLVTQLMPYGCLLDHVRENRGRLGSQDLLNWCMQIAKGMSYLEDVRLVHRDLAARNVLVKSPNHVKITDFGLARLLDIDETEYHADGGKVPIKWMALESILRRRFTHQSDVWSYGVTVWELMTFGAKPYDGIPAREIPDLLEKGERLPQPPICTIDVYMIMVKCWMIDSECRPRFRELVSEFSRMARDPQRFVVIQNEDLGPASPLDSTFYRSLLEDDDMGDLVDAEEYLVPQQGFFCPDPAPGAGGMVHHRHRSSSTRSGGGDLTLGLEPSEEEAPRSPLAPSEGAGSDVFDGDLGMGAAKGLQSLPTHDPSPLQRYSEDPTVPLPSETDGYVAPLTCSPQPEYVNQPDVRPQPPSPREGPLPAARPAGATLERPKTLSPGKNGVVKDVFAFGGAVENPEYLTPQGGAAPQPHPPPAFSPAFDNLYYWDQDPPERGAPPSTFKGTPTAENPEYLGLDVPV
Assay [7] has the same target. Conditions: at 1 µM.
Assay [8] has as its target Receptor tyrosine-protein kinase erbB-4 (Homo sapiens) (UniProt Q15303). The settings on record: at 0.1 µM.
Assay [9] has the same target. The settings on record: at 1 µM.
Assay [10] addresses Tyrosine-protein kinase Fer (Homo sapiens) (UniProt P16591). Conditions: at 0.1 µM.
Assay [11] shares this target. The settings on record: at 1 µM.
The target of assay [12] is Tyrosine-protein kinase Fes/Fps (Homo sapiens) (UniProt P07332). Conditions: at 0.1 µM.
Tyrosine-protein kinase Fes/Fps (Homo sapiens), sequence (P07332 whole entry): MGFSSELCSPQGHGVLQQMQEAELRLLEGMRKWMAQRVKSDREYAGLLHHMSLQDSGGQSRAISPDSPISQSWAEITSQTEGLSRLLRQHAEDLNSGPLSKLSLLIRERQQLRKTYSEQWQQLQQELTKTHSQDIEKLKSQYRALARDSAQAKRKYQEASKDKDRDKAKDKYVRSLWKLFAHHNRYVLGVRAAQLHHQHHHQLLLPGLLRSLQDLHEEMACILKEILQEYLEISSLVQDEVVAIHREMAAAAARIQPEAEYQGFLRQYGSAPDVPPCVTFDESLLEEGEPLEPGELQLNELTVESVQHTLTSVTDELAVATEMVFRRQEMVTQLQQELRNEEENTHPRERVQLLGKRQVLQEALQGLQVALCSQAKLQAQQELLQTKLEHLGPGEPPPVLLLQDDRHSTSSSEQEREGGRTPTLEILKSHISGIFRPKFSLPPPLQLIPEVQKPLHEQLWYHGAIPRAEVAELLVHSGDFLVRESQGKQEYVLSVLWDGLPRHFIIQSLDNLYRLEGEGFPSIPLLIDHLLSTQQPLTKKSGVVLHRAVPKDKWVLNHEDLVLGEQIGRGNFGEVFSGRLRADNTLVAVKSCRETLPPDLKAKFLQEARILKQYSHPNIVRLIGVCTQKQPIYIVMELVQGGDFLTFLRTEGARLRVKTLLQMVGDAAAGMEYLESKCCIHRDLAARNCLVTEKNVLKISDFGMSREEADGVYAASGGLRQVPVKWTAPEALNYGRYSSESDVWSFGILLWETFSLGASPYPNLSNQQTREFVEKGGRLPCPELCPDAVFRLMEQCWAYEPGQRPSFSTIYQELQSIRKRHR
Assay [13] shares this target. The settings on record: at 1 µM.
Assay [14] has as its target Fibroblast growth factor receptor 1 (Homo sapiens) (UniProt P11362). Conditions: at 0.1 µM.
Assay [15] shares this target. Conditions: at 1 µM.
Assay [16] deals with Fibroblast growth factor receptor 2 (Homo sapiens) (UniProt P21802). Conditions: at 0.1 µM.
The target is the same in assay [17]. Conditions: at 1 µM.
In assay [18] the target is Fibroblast growth factor receptor 3 (Homo sapiens) (UniProt P22607). The settings on record: at 0.1 µM.
Assay [19] shares this target. Conditions: at 1 µM.
The target of assay [20] is Fibroblast growth factor receptor 4 (Homo sapiens) (UniProt P22455). Conditions: at 0.1 µM.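 Note: values are mean percent inhibition of FGFR4.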
Fibroblast growth factor receptor 4 (Homo sapiens), sequence (P22455 22-802 limits assumed): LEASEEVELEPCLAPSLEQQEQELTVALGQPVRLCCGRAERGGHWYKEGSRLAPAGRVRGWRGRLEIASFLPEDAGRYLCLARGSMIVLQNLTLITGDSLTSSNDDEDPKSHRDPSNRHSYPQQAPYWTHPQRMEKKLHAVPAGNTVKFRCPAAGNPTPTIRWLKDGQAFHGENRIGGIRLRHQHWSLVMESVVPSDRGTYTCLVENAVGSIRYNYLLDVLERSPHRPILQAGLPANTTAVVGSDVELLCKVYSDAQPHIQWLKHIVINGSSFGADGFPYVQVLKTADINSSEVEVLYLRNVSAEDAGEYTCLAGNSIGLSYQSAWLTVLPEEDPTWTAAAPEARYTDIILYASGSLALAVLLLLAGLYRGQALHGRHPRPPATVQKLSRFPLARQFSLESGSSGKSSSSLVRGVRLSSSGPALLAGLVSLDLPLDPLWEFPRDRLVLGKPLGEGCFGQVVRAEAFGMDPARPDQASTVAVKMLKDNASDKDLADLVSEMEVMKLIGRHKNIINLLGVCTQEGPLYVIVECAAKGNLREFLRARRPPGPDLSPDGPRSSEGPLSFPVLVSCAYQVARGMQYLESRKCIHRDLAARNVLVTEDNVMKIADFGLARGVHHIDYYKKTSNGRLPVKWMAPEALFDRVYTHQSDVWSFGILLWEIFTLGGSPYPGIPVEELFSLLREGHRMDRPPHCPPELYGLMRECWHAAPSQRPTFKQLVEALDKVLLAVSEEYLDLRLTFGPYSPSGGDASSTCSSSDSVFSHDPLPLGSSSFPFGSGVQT

In general, inhibition refers to the drop in the measured response relative to a control, in per cent.

Fibroblast growth factor receptor 1 (Homo sapiens), sequence (P11362 22-822 limits assumed): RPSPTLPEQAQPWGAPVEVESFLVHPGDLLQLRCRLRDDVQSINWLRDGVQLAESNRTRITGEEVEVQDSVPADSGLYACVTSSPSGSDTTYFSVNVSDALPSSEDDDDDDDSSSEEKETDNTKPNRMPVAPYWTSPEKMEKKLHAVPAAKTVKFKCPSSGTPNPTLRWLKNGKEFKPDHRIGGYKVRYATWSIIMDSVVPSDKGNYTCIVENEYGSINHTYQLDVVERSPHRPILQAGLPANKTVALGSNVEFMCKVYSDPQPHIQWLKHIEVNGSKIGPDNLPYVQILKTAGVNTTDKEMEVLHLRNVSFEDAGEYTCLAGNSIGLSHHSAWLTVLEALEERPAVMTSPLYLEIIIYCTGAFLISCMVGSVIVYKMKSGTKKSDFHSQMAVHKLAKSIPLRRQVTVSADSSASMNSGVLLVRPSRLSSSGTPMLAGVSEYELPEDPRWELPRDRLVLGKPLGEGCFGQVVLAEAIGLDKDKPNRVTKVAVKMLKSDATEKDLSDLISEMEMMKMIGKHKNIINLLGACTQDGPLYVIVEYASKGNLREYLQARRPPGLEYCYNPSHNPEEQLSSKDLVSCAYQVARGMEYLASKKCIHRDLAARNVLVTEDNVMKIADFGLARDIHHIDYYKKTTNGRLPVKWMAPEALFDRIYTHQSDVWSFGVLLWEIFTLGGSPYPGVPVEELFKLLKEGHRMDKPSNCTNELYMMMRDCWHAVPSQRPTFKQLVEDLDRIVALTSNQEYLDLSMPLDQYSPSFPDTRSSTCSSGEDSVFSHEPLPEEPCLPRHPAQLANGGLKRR
Receptor tyrosine-protein kinase erbB-4 (Homo sapiens), sequence (Q15303 whole entry): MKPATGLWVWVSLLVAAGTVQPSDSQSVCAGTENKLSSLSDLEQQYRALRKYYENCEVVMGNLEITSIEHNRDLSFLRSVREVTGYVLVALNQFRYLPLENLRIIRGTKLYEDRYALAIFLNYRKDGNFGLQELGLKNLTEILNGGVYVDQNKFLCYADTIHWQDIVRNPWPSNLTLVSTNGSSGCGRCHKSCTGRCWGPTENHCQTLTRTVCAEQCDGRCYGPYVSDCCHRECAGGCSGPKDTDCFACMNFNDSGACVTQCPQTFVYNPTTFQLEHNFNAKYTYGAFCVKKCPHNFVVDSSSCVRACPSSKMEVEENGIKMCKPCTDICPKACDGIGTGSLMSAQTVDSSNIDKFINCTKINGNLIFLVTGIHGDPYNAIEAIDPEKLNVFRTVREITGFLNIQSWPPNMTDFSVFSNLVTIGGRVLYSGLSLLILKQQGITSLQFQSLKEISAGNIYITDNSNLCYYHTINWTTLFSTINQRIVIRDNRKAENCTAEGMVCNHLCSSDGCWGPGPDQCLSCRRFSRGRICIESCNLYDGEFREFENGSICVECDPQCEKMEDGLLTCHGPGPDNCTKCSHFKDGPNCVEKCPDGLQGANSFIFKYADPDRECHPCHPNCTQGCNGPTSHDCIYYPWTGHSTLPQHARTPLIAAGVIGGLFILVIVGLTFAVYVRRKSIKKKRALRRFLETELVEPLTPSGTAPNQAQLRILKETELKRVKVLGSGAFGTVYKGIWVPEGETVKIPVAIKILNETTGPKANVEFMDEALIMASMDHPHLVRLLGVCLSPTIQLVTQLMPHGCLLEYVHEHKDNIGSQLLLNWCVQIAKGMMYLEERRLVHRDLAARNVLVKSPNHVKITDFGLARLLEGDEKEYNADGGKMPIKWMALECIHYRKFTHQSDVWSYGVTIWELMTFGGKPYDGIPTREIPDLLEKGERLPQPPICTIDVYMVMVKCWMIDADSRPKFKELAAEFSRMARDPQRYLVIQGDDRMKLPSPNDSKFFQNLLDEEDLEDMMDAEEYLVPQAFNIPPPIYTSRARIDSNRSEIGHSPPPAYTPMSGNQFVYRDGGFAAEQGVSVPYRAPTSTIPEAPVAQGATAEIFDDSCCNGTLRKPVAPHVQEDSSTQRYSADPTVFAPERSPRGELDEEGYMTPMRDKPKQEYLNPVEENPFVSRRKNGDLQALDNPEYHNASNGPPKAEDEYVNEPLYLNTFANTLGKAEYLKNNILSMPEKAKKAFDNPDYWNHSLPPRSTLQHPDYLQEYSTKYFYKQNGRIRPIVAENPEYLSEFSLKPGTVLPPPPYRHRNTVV

In the case of `Nc1nc(-c2ccc(F)cc2)c(-c2ccc3ncccc3n2)s1`, the inhibition in [1] is 15.2%; in assay [2] it was 5.51%; in [3] it was 5.14%; in assay [4], 1.8%; in assay [5] it was 5.58%; in [6], 4.65%. Moreover, the inhibition in assay [7] is 6.61%; in assay [8] it was 16.8%; in assay [9] it was 48.5%; in [10], 2.2%; in assay [11], 11.1%; in assay [12], 3.07%. Also, the inhibition in [13] stood at 4.26%; in [14], 4.21%; in assay [15], 4.14%; in [16], 4.62%; in assay [17], 11.8%; in [18], 8.15%. Also, the inhibition in assay [19] was 11.4%; in [20], 1.96%.
On to `Cc1cccc(Nc2ncc(-c3ccccc3)o2)c1`, for which the inhibition was determined as 2.78% in assay [1]; 1.56% in assay [2]; 2.29% in assay [3]; 2.8% in assay [4]; 3.6% in assay [5]; 2.48% in assay [6]. The inhibition was determined as 2.62% in assay [7]; 3.46% in [8]; 8.57% in assay [9]; 3.24% in assay [10]; 7.96% in [11]; 1.97% in assay [12]. Besides, the inhibition in [13] worked out at 3.44%; in assay [14] it was 5.23%; in assay [15] it was 3.22%; in assay [16], 6.15%; in assay [17] it was 6.52%; in assay [18], 6.68%. Besides, the inhibition in assay [19] was determined as 4.17%; in assay [20], 2.94%.
Consider `Fc1ccc(-c2nn3ncccc3c2-c2ccnc(Nc3ccc4c(c3)OCCO4)n2)cc1`, for which the inhibition was 73.6% in assay [1]; 16.2% in assay [3]; 20.1% in assay [4]; 64.8% in assay [5]; 11% in assay [6]; 41.4% in assay [7]. In addition, the inhibition came out at 84.3% in [8]; 94.6% in [9]; 1.71% in assay [10]; 13.8% in [11]; 3.45% in [12]; 6.43% in assay [13]. Further, the inhibition in assay [14] amounted to 4.68%; in [15] it was 15.9%; in [16], 5.02%; in assay [17] it was 23.5%; in assay [18] it was 4.66%; in assay [19], 13.5%. In assay [20], the inhibition was -2%.
As for `COc1cccc(-c2c[nH]c3c(N/N=C/c4ccncc4)ncnc23)c1`, the inhibition was 25.9% in assay [1]; 3.32% in assay [2]; -5.7% in [3]; 3.21% in assay [4]; 13.5% in [5]; 0.26% in assay [6]. The inhibition in assay [7] was 2.47%; in assay [8], 8.94%; in assay [9] it was 21.9%; in assay [10] it was 4.27%; in [11], 8.57%; in assay [12] it was 1.82%. Besides, the inhibition is 2.81% in assay [13]; 0.74% in assay [14]; 6.34% in assay [15]; 1.79% in assay [16]; 9.49% in [17]; 4.63% in [18]. In addition, the inhibition was determined as 8.05% in [19] and 4.93% in [20].
Take `COc1cc2c(cc1Nc1nc(Nc3ccsc3C(N)=O)c3cc[nH]c3n1)N(C(=O)CN(C)C)CCC2(C)C`: the inhibition was 9.01% in assay [1]; -7.19% in [3]; 2.71% in [4]; 2.72% in assay [5]; 2.91% in assay [6]; -0.07% in [7]. The inhibition was 14.2% in [8]; 36.4% in assay [9]; 95.5% in [10]; 94.8% in [11]; 76.5% in assay [12]; 79.4% in [13]. Also, the inhibition was determined as 7.38% in assay [14]; 4.2% in [15]; 5.74% in assay [16]; 13.5% in assay [17]; 9.36% in [18]; 7.81% in assay [19]. The inhibition in assay [20] is -6.03%.
Regarding `CC(C)COC(=O)c1ccc2c(c1)/C(=C/Nc1ccc(S(N)(=O)=O)cc1)C(=O)N2`, the inhibition in [1] was -4.93%; in assay [2] it was 0.34%; in assay [3] it was -4.87%; in assay [4] it was -1.38%; in assay [5], 1.51%; in assay [6], -2.55%. Further, the inhibition was -0.17% in assay [7]; -2.58% in [8]; -2.34% in assay [9]; 0.76% in assay [10]; 11.1% in assay [11]; -0.89% in assay [12]. For the same compound, the inhibition in [13] is -0.27%; in assay [14], 0.13%; in assay [15], 4.86%; in [16], -0.6%; in assay [17], 17.3%; in assay [18], 0.1%. Also, the inhibition was 10.8% in [19] and 4.93% in assay [20].
Turning to `CS(=O)(=O)CCNCc1coc(-c2ccc3ncnc(Nc4ccc(OCc5ccccc5)cc4)c3c2)c1`, the inhibition was determined as 7.45% in assay [1]; 3.83% in assay [2]; 4.34% in assay [3]; 2.88% in [4]; 4.04% in assay [5]; 6.1% in assay [6]. The inhibition was 59% in [7]; 55.3% in [8]; 94.1% in assay [9]; -0.6% in [10]; 1.36% in assay [11]; 2.79% in [12]. Besides, the inhibition in assay [13] was 3.78%; in [14] it was 3.21%; in [15], 2.53%; in assay [16], 3.27%; in assay [17], 4.29%; in [18] it was 5.11%. Further, the inhibition in assay [19] is 3.99%; in [20], 4.22%.
